Screening results as filed in PubChem.
An excerpt weighted towards active compounds, which were near 10% of everything screened.
NIH3T3 tox – cytotoxic compounds in NIH 3T3 cells. NIH 3T3 viability, CellTiter-Glo ATP luminescence, 48-72 h. Potency, µM (titrated, usually from 96.7 µM), without a hit: top-dose activity change, negative = cytotoxicity, hits mostly inhibitors. 4.3% of 94,000 active. AID 1345082; note: % is set by controls: 0 for no effect and ±100 for the full control effect; nearly all actives have a fitted effect of over 55% in size
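NIH 3T3 cells at 400 cells/well received 23 nL of compound by pintool and were incubated 48 or 72 h at 37 °C. Viability was read as ATP-coupled CellTiter-Glo luminescence.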
HEK293 tox – kills HEK 293 cells | HEK 293 viability, ATP luminescence (CellTiter-Glo), 48-72 h | Potency, µM (series often up to 115 µM), without a hit: top-dose activity change, negative = cytotoxicity, hits mostly inhibitors | 6.6% of 94,000 active | AID 1345083; note: % is set by controls: 0 for no effect and ±100 for the full control effect; nearly all actives have a fitted effect of over 60% in size
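Viability of HEK 293 cells, plated at 250 cells/well, was judged by cellular ATP after compound treatment for 48 or 72 hr. Luminescence was imaged 10 min after CellTiter-Glo addition at room temperature.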
NPR1 antag – antagonists of human natriuretic peptide receptor Npr1; Potency, µM (titrated, usually from 46.3 µM), for the others: at the highest dose activity change, negative = inhibition, usual class: inhibitors; 1.6% of 76,000 active; HEK293 hNpr1 GloSensor cGMP, ANP-stimulated luminescence; P16066; calls by dose curve; note: % is set by controls: 0 for no effect and ±100 for the full control effect; nearly all actives have a fitted effect of over 60% in size
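HEK293 cells stably expressing human Npr1 and cGMP GloSensor pGS-40F, loaded 2 h with 2% GloSensor reagent, given compound 30 min at room temperature. Luminescence read before and 20 min after 0.1 nM hNppA.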
FLuc inh-1 – inhibitors of firefly (Photinus pyralis) luciferase; 2.5% of 76,000 active; purified P. pyralis luciferase, luminescence, biochemical; Potency, µM (titrated, usually from 115 µM), hits mostly inhibitors; P08659; note: % is set by controls: 0 for no effect and ±100 for the full control effect; nearly all actives have a fitted effect of over 65% in size
Target sequence (P08659 whole entry, looked up): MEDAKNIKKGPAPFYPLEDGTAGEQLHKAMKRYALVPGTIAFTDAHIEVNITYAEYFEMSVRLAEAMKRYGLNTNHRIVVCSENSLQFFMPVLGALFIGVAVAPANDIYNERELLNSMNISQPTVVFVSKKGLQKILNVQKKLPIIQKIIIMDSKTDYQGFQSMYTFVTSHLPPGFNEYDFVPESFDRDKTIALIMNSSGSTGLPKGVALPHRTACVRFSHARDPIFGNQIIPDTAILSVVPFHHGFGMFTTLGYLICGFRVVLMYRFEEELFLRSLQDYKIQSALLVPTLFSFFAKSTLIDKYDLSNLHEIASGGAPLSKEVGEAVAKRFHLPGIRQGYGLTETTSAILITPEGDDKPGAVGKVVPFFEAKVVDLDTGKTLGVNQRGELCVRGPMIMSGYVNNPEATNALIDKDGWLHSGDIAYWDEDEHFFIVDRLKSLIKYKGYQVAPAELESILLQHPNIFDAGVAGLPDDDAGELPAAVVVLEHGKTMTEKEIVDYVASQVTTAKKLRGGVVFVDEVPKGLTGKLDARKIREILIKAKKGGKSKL
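Luminescence read by CCD imager after adding enzyme (10nM final) to wells holding compound, titrated in qHTS. Substrates 10uM each D-luciferin and ATP; buffer 50mM Tris acetate pH 7.5, 10mM Mg acetate, Tween-20, BSA.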
GPT2 inhibitor – blocks human glutamate pyruvate transaminase 2. Q8TD30. Recombinant GPT2, coupled pyruvate oxidase/HRP Amplex Red fluorescence. Potency, µM (highest dose often 57.7 µM), for inactives: top-dose activity change, negative = inhibition, hits mostly inhibitors. 0.25% of 100,000 active. AID 1671188; note: % is set by controls: 0 for no effect and ±100 for the full control effect; nearly all actives have a fitted effect of over 60% in size
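Fluorescence of coupled pyruvate oxidase/HRP/Amplex Red system (50uM Amplex, 30 min, dark) reports pyruvate formed by GPT2. Enzyme reaction: 10ng/uL GPT2, 2mM L-alanine, 250uM a-KG, 30 min room temperature, pH 7.5; 50uM AOA control.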
FLuc SDR -ATP – stabilizes firefly luciferase without ATP | shares compounds with FLuc inh-1 | Purified FLuc-C-HiBiT, Nano-Glo HiBiT luminescence, no ATP | Potency, µM (top dose mostly 32.7 µM), for the others: at the highest dose activation (signal gain), usual class: activators | 7.8% of 1,300 active; note: nearly all actives have a fitted effect of over 55% in size
FLuc SDR ATP – firefly luciferase binding stabilization, ATP added | shares compounds with FLuc inh-1 | purified FLuc-C-HiBiT + ATP, HiBiT complementation luminescence | Potency, µM (titrated, usually from 32.7 µM), for the others: top-dose activation (gain of signal), hits mostly activators | 8.7% of 1,300 active;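 note: signal reports ligand binding via conformational change of the enzyme rather than luciferase catalysis; % of control where 0% means no effect; nearly all actives have a fitted effect of over 55% in size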
FLuc inh-2 – inhibitors of firefly luciferase enzymatic activity; shares compounds with FLuc inh-1; purified FLuc-C-HiBiT enzyme, luciferin luminescence; Potency, µM (doses to about 32.7 µM), inactives show at the top dose activity change, negative = inhibition, most hits filed as inhibitors; 42% of 1,300 active; AID 1963320; note: % is set by controls: 0 for no effect and ±100 for the full control effect; nearly all actives have a fitted effect of over 70% in size
* hit, by the source's call; i = inactive; ? = inconclusive; nt = no result given; [ ] = remark or other dose. Unless noted, calls come from the whole dose curve; as a rule, active = well fitted curve in the direction sought with a large enough effect; inconclusive = small, poorly fitted or top-dose-only effect, or another doubt; inactive = no such curve, though single readings can be large; an effect the other way counts as inactive or inconclusive. Potency is the fitted concentration of half-maximal effect.

SMILES	NIH3T3 tox	HEK293 tox	NPR1 antag	FLuc inh-1	GPT2 inhibitor	FLuc SDR -ATP	FLuc SDR ATP	FLuc inh-2
CCCCc1cc(C[C@H]2CNCC[C@H]2CC(=O)NC2CCCCC2)no1	?	?	2%[70.6 µM]	i	i	nt	nt	nt
Cn1ccnc1CN1CCN(c2nccc(-c3ccccn3)n2)CC1	-4%	4%	6%	i	2%	nt	nt	nt
COc1cccc(-c2csc(CN3CCCC(C)(NC(C)=O)C3)c2)c1 (stereo unspecified)	?	?	-6%[70.6 µM]	5µM*	0%[88.5 µM]	17%[49.3 µM]	16%[49.3 µM]	?
O=C(Cc1ccccc1)Nc1ccc([C@@H](O)[C@H]2COCC(=O)N2Cc2ccccc2)cc1	-18%[174 µM]	-13%[172 µM]	2%[70.6 µM]	i	3%[88.5 µM]	nt	nt	nt
C[S+](=O)([O-])c1cccc(-c2nnc3ccc(C(=O)NCC(F)F)cn23)c1	-14%	1%	nt	nt	?	nt	nt	nt
C[C@H](C(=O)NCCN1CCOCC1)C1CC[C@@]2(C)Cc3sc(CSc4ccccc4)nc3[C@@H](C)[C@@H]2[C@H]1O (stereo partly specified)	?	40µM*	10µM*	11µM*	5%	12%	11%	?
Cn1ccnc1C(O)c1cc2n(n1)CCN(c1ncnc3nc[nH]c13)C2 (stereo unspecified)	-5%	1%	0%	i	i	13%	8%	2%
O=C(NCc1ccc(F)cc1)c1cc(-c2ccsc2)c2nncn2n1	-17%	?	nt	nt	-10%	nt	nt	nt
O=C1c2cnc(-c3ccc(F)cc3)nc2OCCN1CC1CC1	nt	nt	nt	nt	nt	?	?	14µM*
O=C(c1ccoc1)N1CCCN(CCc2ccccc2)c2ccccc21	?	?	-5%	i	-12%	nt	nt	nt
O=C1c2cnc(-c3ccc(F)cc3F)nc2OCCN1CC1CC1	nt	nt	nt	nt	nt	30%[49.3 µM]	?	?
O=C(c1ccc(Cl)cc1)N1CC2(CCN(Cc3cccnc3)C2)Cc2ccccc21 (stereo unspecified)	?	?	nt	nt	-14%	nt	nt	nt
CCC(CC)C(=O)N1CCC(=O)N(CCOC)C[C@H]2COc3ccccc3[C@H]21	-18%	?	nt	nt	nt	nt	nt	nt
CCN1C(=O)C2CC3(CCN(S(=O)(=O)c4cccc5nsnc45)CC3)CN2C1=O (stereo unspecified)	-22%	-5%	nt	nt	-22%	nt	nt	nt
CC(=O)Nc1cccc(-c2ccc3c(n2)c(=O)ncn3Cc2ccccc2)c1	?	-6%[172 µM]	-7%[70.6 µM]	i	2%[88.5 µM]	nt	nt	nt
COc1ccc(-c2ncc3c(n2)OCCN(Cc2ccccc2)C3=O)cc1	?	?	28µM*	2.5µM*	-3%[88.5 µM]	19%[49.3 µM]	15%[49.3 µM]	?
CNC(=O)c1cc(C)nc2onc(C3CCCN(C(=O)c4ccccc4Cl)C3)c12 (stereo unspecified)	-23%	1%	nt	nt	nt	nt	nt	nt
O=C(O)CCC(=O)N1Cc2ccccc2CC2(CCCCN2CC2CCCC2)C1 (stereo unspecified)	-3%	-6%	nt	nt	i	nt	nt	nt
COc1ccc(CNC(=O)C[C@@H]2C[C@H]3O[C@H](CNCc4ccccc4Cl)[C@@H](O)[C@H]3O2)cc1	-5%	i	1%	i	-14%	nt	nt	nt
COc1ccc(-c2ccc3ncn(-c4ccc(F)cc4F)c(=O)c3n2)cc1OC	?	?	0%[70.6 µM]	i	-6%[88.5 µM]	nt	nt	nt
COc1ccc([C@H]2C[C@@H](O)[C@@H](O)[C@@H]2NS(=O)(=O)c2ccc(Cl)cc2)cc1	-29%[138 µM]	-29%[172 µM]	-15%[70.6 µM]	i	1%[88.5 µM]	nt	nt	nt
Cc1ccc(-n2nc(C)c([C@H]3C=C[C@@H](O)C3)c2C)cc1Cl	?	?	18µM*	1.1µM*	i	25%[49.3 µM]	?	13µM*
O=C(Nc1ccc(Cl)cc1)c1cc(-c2ccc[nH]2)n[nH]1	-25%	?	1%	?	i	nt	nt	nt
O=C(Cc1ccccc1)N1CCCC2(CN[S+](=O)([O-])c3cccnc3N2)C1 (stereo unspecified)	3%	-17%	nt	nt	nt	nt	nt	nt
Cc1cnc(NC(=O)c2ccc3c(c2)OCC(=O)N(C)C3)s1	nt	nt	nt	nt	nt	?	?	14µM*
SMILES	NIH3T3 tox	HEK293 tox	NPR1 antag	FLuc inh-1	GPT2 inhibitor	FLuc SDR -ATP	FLuc SDR ATP	FLuc inh-2
O=C(Nc1ccc(-c2nc3ccccc3s2)c(O)c1)c1ccc(Br)cc1	nt	nt	nt	nt	nt	15%	10%	5%
COc1ccc(Nc2nc(-c3cccc(OC)c3)no2)cc1	-64%	?	?	2.5µM*	-7%	21%	16%	7.9µM*
CCNC(=O)C1C(c2cccc(NC(=O)c3ccc(C)cc3)c2)OC(=O)N1Cc1ccc(F)cc1 (stereo unspecified)	?	?	11µM*	2.2µM*	i	17%	1.6µM*	1.8µM*
CCN1CCN(C(=O)c2ccc3nnc(-c4ccccc4OC)n3c2)CC1	-15%	0%	nt	nt	i	nt	nt	nt
CN1C[C@H](C(=O)NCc2ccccc2)C[C@H]1c1cccc(C(F)(F)F)c1	?	?	5%[70.6 µM]	i	4%[88.5 µM]	nt	nt	nt
OC1CC(c2cc(N3CCc4c(Cl)cccc4C3)ncn2)C1 (stereo unspecified)	?	?	2.5µM*	1.3µM*	-28%	18%	?	?
CCC(=O)N1CCc2c(C(=O)NCc3cccnc3)cccc21	i	-2%	-3%	i	i	nt	nt	nt
Cc1ccc(C2Cn3nnc(C(=O)N4CCC(C(=O)NC5CCN(C)CC5)CC4)c3CO2)cc1 (stereo unspecified)	i	-4%	-2%	?	i	nt	nt	nt
Cc1ccc(C(=O)Nc2ccccc2C(=O)O)cc1S(=O)(=O)N1CCCCCC1	nt	nt	nt	nt	nt	?	?	2.8µM*
COc1ccc(NC(=O)Cn2ccn3nc4c(c3c2=O)CC(C)CC4)cc1Cl (stereo unspecified)	-5%	0%	5%	i	-22%	nt	nt	nt
COc1ccc(-c2cc(-c3ccc([S+](C)(=O)[O-])cc3)cn3cncc23)cc1	?	?	-17%[70.6 µM]	i	-3%[88.5 µM]	nt	nt	nt
COc1ccc(C(=O)N2C[C@H](C(N)=O)[C@H]3c4ccccc4N(C)C(=O)[C@]32C)cc1OC	?	?	nt	nt	2%[27.3 µM]	nt	nt	nt
COc1ccc(C(=O)NC2CCCN(c3cc(-c4ccc(F)cc4)[nH]n3)C2)cc1OC (stereo unspecified)	-29%	?	-2%	13µM*	-23%	16%	13%	?
COc1ccc(CNC(=O)C[C@@H]2C[C@@H](C(C)C)[C@H](CNC(=O)c3cccnc3)C=C2C)cc1	?	?	-13%	14µM*	-9%	11%	10%	7%
COCCC(=O)N1CCc2c(n(Cc3ccc(OC)cc3)n(Cc3ccccc3)c2=O)C1	?	i	4%[70.6 µM]	i	i	nt	nt	nt
Cc1csc(NC(=O)c2ccc3c(c2)OCC(=O)N(C)C3)n1	?	-16%[172 µM]	nt	5µM*	4%[88.5 µM]	24%[49.3 µM]	?	?
COc1ccccc1CN1CCc2nc(C(=O)Nc3ccccc3)oc2CC1	?	?	?	4.5µM*	3%[88.5 µM]	17%[49.3 µM]	14%[49.3 µM]	?
CC1CCCN(c2ncnc3c2cnn3-c2ccc(Cl)cc2)C1 (stereo unspecified)	nt	nt	nt	nt	nt	2.8µM*	0.25µM*	0.12µM*
CCn1cnnc1CC1CCN(C(=O)c2cc(-c3ccc(C)c(C)c3)nc3ccccc23)CC1	40µM*	?	-16%	7.9µM*	i	?	?	2.8µM*
